Results filed as inconclusive are left out. The source made the active and inactive calls. Calls come from the whole dose curve; as a rule, active = well fitted inhibition curve with a large enough effect; inconclusive = small, poorly fitted or top-dose-only effect; inactive = flat fitted curve, though single readings scatter.
Experiments:
Assay in all cases: qHTS profiling for inhibitors of Plasmodium falciparum proliferation (AID 504749); note: nearly all actives have a fitted effect of over 60% in size
Conditions in all cases: P. falciparum in erythrocytes, SYBR Green DNA, 72 h; series mostly up to 12.8 µM
[1] = tested on: CP266
Outline: (§1)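 SYBR Green fluorescence of parasite DNA, read after lysis and overnight dark incubation, measured growth over 72 h in erythrocyte culture at 0.3% parasitemia and 2.5% hematocrit. Data normalised to DMSO and 0.29 uM artemisinin, with plate-drift correction.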

[2] = tested on: CP268
Outline: as §1

[3] = tested on: CP269
Outline: as §1

[4] = tested on: CP286
Outline: as §1

[5] = tested on: CP291
Outline: as §1

[6] = tested on: CP297
Outline: as §1

[7] = tested on: CP305
Outline: as §1

[8] = tested on: CP315
Outline: as §1

[9] = tested on: CP325
Outline: as §1

[10] = tested on: CP329
Outline: as §1

[11] = tested on: CP335
Outline: as §1

[12] = tested on: DFO2036
Outline: as §1

[13] = tested on: DIV17
Outline: as §1

[14] = tested on: DIV30
Outline: as §1

[15] = tested on: Dd2
Outline: as §1

[16] = tested on: ECU
Outline: as §1

[17] = tested on: FAB9
Outline: as §1

[18] = tested on: GB4
Outline: as §1

[19] = tested on: HB3
Outline: as §1

[20] = tested on: ICS
Outline: as §1

[21] = tested on: JCK
Outline: as §1

[22] = tested on: N140
Outline: as §1

[23] = tested on: P93_24
Outline: as §1

[24] = tested on: P94_40
Outline: as §1

[25] = tested on: PAD
Outline: as §1

[26] = tested on: PC15
Outline: as §1

[27] = tested on: PC26
Outline: as §1

[28] = tested on: PC49
Outline: as §1

[29] = tested on: SC27B
Outline: as §1

[30] = tested on: TAB109
Outline: as §1

[31] = tested on: TAB113
Outline: as §1

[32] = tested on: TAB165
Outline: as §1

[33] = tested on: W2
Outline: as §1

Measured: Potency

Nc1nc(NC2CC2)c2ncn([C@H]3C=C[C@@H](CO)C3)c2n1
inactive: all assays above
